From PubChem
RORgamma inh: qHTS for inhibitors of ROR gamma transcriptional activity; Drosophila S2 Gal4-RORgamma UAS-luciferase reporter, 20 h; 310,000 tested, 5.4% active; Nuclear receptor ROR-gamma (Mus musculus), P51450; Potency, µM (highest dose often 53.6 µM), without a hit: top-dose activity change, negative = inhibition, most hits filed as inhibitors; note: potency is the fitted concentration of half-maximal effect; % is set by controls: 0 for no effect and ±100 for the full control effect; nearly all actives have a fitted effect of over 60% in size
Target sequence (P51450 whole entry, looked up, the tested form may be a part): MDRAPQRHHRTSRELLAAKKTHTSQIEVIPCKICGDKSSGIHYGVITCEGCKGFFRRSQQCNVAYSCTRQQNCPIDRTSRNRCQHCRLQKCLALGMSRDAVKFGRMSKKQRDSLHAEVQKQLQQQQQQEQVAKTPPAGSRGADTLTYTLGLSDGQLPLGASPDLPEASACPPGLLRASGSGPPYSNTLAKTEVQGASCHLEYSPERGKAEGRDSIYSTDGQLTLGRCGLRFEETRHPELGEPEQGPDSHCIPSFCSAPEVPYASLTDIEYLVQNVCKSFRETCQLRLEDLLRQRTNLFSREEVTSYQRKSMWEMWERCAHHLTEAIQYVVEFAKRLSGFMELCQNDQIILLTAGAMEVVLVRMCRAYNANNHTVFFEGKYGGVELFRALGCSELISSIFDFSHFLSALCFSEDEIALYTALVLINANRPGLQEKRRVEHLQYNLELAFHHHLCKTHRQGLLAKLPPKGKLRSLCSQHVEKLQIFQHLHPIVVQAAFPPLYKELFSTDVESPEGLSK
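Using a luciferase readout, inhibitors were identified by reduced reporter activity in Drosophila cells coexpressing a copper-inducible Gal4–ROR gamma fusion and UAS-driven Photinus luciferase, incubated 20 hr after 700 uM copper sulfate.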
BRCA1 expr act: qHTS Assay to Identify Small Molecule Activators of BRCA1 Expression; MCF7-BRCA1-FFLuc reporter, luminescence, 48 h; response scale: scaled: vehicle 0%, 10 µM genistein 100%; Potency, µM (doses to about 46.1 µM), for inactives: top-dose activation, actives largely listed as activators; 380,000 tested, 1.1% active; note: potency is the fitted concentration of half-maximal effect; nearly all actives have a fitted effect of over 80% in size
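Activators of BRCA1 expression were detected as increased firefly luciferase luminescence in engineered MCF7 cells after 48 h compound incubation. Signals were scaled to genistein 10 microM as full activation.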
ELG1 repair inh: qHTS screen for small molecules that inhibit ELG1-dependent DNA repair in human embryonic kidney (HEK293T) cells expressing luciferase-tagged ELG1; 330,000 tested, 2.3% active; Potency, µM (top dose mostly 46.1 µM), inactives show at the highest dose activity change, negative = inhibition, most hits filed as inhibitors; HEK293T ELG1-luciferase reporter, luminescence, 16 h; DNA damage induced by 5-fluorouridine; note: potency is the fitted concentration of half-maximal effect; % is set by controls: 0 for no effect and ±100 for the full control effect; nearly all actives have a fitted effect of over 55% in size
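Overnight (16 hr) co-exposure of 2,000 cells/well to 5-fluorouridine and compound at 37 °C preceded detection. Luciferase was quantified via ONE-Glo luminescence; loss of signal denotes inhibition.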
VP16 counter: VP16 counterscreen qHTS for inhibitors of ROR gamma transcriptional activity. Drosophila S2 Gal4-VP16 UAS-luciferase, luminescence, 20 h. Potency, µM (series often up to 53.6 µM), for inactives: at the highest dose activity, negative = inhibition, actives largely listed as inhibitors. 310,000 tested, 3.5% active;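 note: Gal4-VP16 expression switched on by copper sulfate through the metallothionein promoter; potency is the fitted concentration of half-maximal effect; % is set by controls: 0 for no effect and ±100 for the full control effect; nearly all actives have a fitted effect of over 50% in size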
p53 reactivation: qHTS assay for re-activators of p53 using a Luc reporter | H1299 p53-A138V BP100-luciferase reporter, luminescence, 24 h | Potency, µM (top dose mostly 92.2 µM), without a hit: at the highest dose activity change, positive = activation, usual class: activators | 320,000 tested, 0.063% active | AID 504706, 2011; note: potency is the fitted concentration of half-maximal effect; % of control where 0% means no effect; nearly all actives have a fitted effect of over 45% in size
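p53-null H1299 cells stably carrying temperature-sensitive p53-A138V and a BP100-luciferase reporter were pinned with compounds (4-point, 1:5 series) and held 24 hrs at 37 deg C. Luminescence was read 10 min after detection reagent.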
Giardia killer: Small Molecules that selectively kill Giardia lamblia: qHTS | Giardia lamblia trophozoite viability | activity change, % at 7.66 µM, hits read low | 340,000 tested, 0.15% active; in the data active = activity change below about -80%; inconclusive = between about -30% and that limit;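 note: parasites exposed to compound for two days anaerobically before the ATP read; % is set by controls: 0 for no effect and ±100 for the full control effect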
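Luminescence from cellular ATP indicates surviving trophozoites (100 cells/well) following 48 hrs anaerobic compound treatment at 37 deg C; signal develops 15-30 min at room temperature.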
* marks the source's active call; other numbers are inactive results; ? = inconclusive; . = no result shown. This is a sample that favours compounds with a hit; in the whole collection about 7.6% have one here. Unless noted, calls come from the whole dose curve; as a rule, active = well fitted curve in the direction sought with a large enough effect; inconclusive = small, poorly fitted or top-dose-only effect, or another doubt; inactive = no such curve, though single readings can be large; an effect the other way counts as inactive or inconclusive.

SMILES	RORgamma inh	BRCA1 expr act	ELG1 repair inh	VP16 counter	p53 reactivation	Giardia killer
Cc1ccc(-n2nnnc2SC(C)C(N)=O)c(C)c1 (stereo not given)	18%	-16%	1%	-6%	-10%	-6
Cc1nc(SCC(=O)Nc2cc(C(N)=O)cc(C(N)=O)c2)c2c(C)c(C)sc2n1	-43%	12%	?	0%	6%	30
Cc1cccc(C)c1-n1nnnc1C1(C)CCC(=O)N1Cc1cccs1 (stereo not given)	.	5%	.	.	.	.
O=C(N/N=C/C=C/c1ccco1)c1ccncc1	10µM*	-22%	?	?	1%	8
CCn1c(SCC(=O)NC2CCCCC2)nnc1C(CO)NC(=O)c1ccccc1 (stereo not given)	5%	-6%	2%	2%	6%	-7
COc1cccc(NC(=O)c2ccc3c(c2)C(=O)N(CC2CCCO2)C3=O)c1 (stereo not given)	?	3%	24%	-11%	?	3
COc1cc(OC)cc(C(=O)N[C@H](C(=O)Nc2nnc(C3CC3)s2)C(C)C)c1	42%	-7%	-5%	-12%	-2%	-8
CC(C)=CC(=O)Nc1ccccc1Br	16%	29%	18%	8%	25%	-6
COc1ccccc1-c1cc(-c2ccccc2)nc(SC(C(N)=O)c2ccccc2)c1C#N (stereo not given)	11µM*	-29%	-1%	?	-24%	-12
COc1cc(/C=N/NC(=O)COc2ccc(Cl)cc2)ccc1OS(=O)(=O)c1ccc(C)cc1	-2%	-51%	?	1%	1%	21
CCCS(=O)(=O)c1nnnn1-c1cccc(OC)c1	1.8µM*	-59%	?	4.5µM*	-30%	-8
N#Cc1ccc(-c2csc(NNC(=O)c3ccccc3)n2)cc1	11µM*	-74%	?	?	12%	-5
C=CCN1C(=O)/C(=C/c2ccc(O)c(OC)c2)S/C1=N/c1nccs1	13%	-47%	23µM*	-10%	-10%	5
Cc1cc(C)cc(-n2ccnc2SCC(=O)Nc2nnc(C)s2)c1	.	-45%	.	.	.	.
O=C(COC(=O)Cc1ccc(F)cc1)NC1CCCCCC1	.	2%	16%	.	-1%	23
COCc1ccc(CN2CCc3c([nH]c4ccccc34)C2C(C)(C)C)o1 (stereo not given)	11µM*	-39%	?	?	2%	1
C(=C\c1ccnc2ccccc12)/c1ccc(N2CCOCC2)cc1	.	-29%	.	.	.	.
O=C(COc1ccccc1Cl)NCc1ccccc1	3%	61%	?	-4%	-3%	-6
CCOC(=O)c1ccccc1NC(=O)COC(=O)CCC1CCCC1	.	-25%	17%	.	-3%	8
COC(=O)c1ccc2c(=O)n(CCO)c(=S)[nH]c2c1	-37%	-52%	-1%	-8%	6%	-5
CCN1CCN(C2=C(Cl)C(=O)N(Cc3ccccc3)C2=O)CC1	6%	-11%	?	27%	20%	-5
CC(C)Cn1c(N)c(C(=O)COC(=O)C2Cc3ccccc3CN2S(C)(=O)=O)c(=O)n(C)c1=O (stereo not given)	.	-25%	9.2µM*	.	1%	4
Cc1cc2nc(N3C(=O)CNC3=S)sc2cc1C	1µM*	-8%	?	3.2µM*	-4%	?
O=C1C2C3C=CC(C3)C2C(=O)N1c1ccc(Cc2ccncc2)cc1 (stereo not given)	-25%	-27%	-1%	22µM*	3%	7
FC(F)(F)c1cc(NC2CCCCC2)ccn1	?	13%	8.2µM*	-9%	2%	-1
SMILES	RORgamma inh	BRCA1 expr act	ELG1 repair inh	VP16 counter	p53 reactivation	Giardia killer
COc1ccc2nc(-c3ccccc3)cc(C(=O)N3CCC3)c2c1	.	-12%	-27%	.	-10%	-19
CCOC(=O)C1(Cc2cccc(OC)c2)CCCN(C(=O)CNC(C)=O)C1 (stereo not given)	18%	?	?	-15%	.	17
Cc1oc(=O)c(NC(=O)c2ccccc2)cc1C(=O)c1ccccc1	?	47%	?	13µM*	-4%	-9
Cc1cc(OCC(=O)N[C@@H](Cc2c[nH]c3ccccc23)C(=O)O)c2c(C)c(C)c(=O)oc2c1	-10%	-10%	4%	-9%	5%	-4
CC(NC(=S)Nc1ccccc1OC(F)F)C(C)(C)C (stereo not given)	?	-14%	10%	?	10%	10
CCN(CC)C(=O)c1[nH]cnc1C(=O)N[C@@H](Cc1ccccc1)C(=O)OC(C)(C)C	10µM*	-16%	0%	?	.	7
Nn1c(SCC(=O)Nc2ccc3c(c2)OCCO3)nnc(CCC(=O)O)c1=O	-31%	12%	?	0%	4%	-6
COc1ccc2c(c1)S/C(=C\C(=O)c1ccncc1)N2C	-8%	4.5µM*	?	-17%	22%	7
Cc1ccc(N=C2NC(=O)/C(=C/c3cccn3C)S2)c(C)c1	10µM*	-19%	?	-19%	0%	-8
O=C(N/N=C/c1c(F)cccc1Cl)C(=O)N1CCCCCC1	-3%	10%	0%	1%	?	21
O=C(NCc1ccncc1)c1ccc(NS(=O)(=O)c2ccc(F)cc2)cc1	.	-9%	8%	.	-4%	-13
CCN(CC)C(=O)CSc1nc(-c2ccco2)cc(C(F)(F)F)c1C#N	?	-27%	-6%	1%	-4%	5
COC(=O)c1ccc2c(=O)n(Cc3ccc4c(c3)OCO4)c(=S)[nH]c2c1	2.5µM*	-2%	26%	3.5µM*	-2%	0
COc1ccc(OCc2n[nH]c(=S)n2-c2ccc(C)cc2)cc1	2.2µM*	-3%	-2%	?	-1%	-29
Cc1ccccc1CN(C)C[C@@H]1OCc2cnnn2CCCC(=O)N([C@@H](C)CO)C[C@H]1C	.	-8%	.	.	.	.
COc1cc(C(c2c(C)[nH][nH]c2=O)c2c(C)[nH][nH]c2=O)ccc1OC(=O)c1cccc([N+](=O)[O-])c1	21%	2%	8%	9%	8%	-4
Cc1ccc(/C=c2\sc3n(c2=O)CN(c2ccc(Br)cc2)CN=3)o1	-20%	-27%	5%	-3%	8%	0
COCCN(C(=O)CCl)C(C(=O)NC1CCCCC1)c1ccccc1C (stereo not given)	?	-89%	21µM*	?	-24%	-3
CCOc1ccc(CNc2ccc3c(c2)nc(C)n3C)cc1	19%	11µM*	28%	?	14%	-1
Cc1ccc(C(=O)Nc2cc3ccccc3oc2=O)cc1	1.6µM*	-68%	?	?	-11%	?
Cc1cc(C)cc(NC(=S)/N=C(\N)Nc2nc(C)c3ccccc3n2)c1	2µM*	-61%	18µM*	3.2µM*	?	0
COc1cc(S(=O)(=O)N2CCOCC2)ccc1NC(=O)c1cc2c(s1)CCC2	16%	-40%	-27%	-6%	-2%	-8
